Most compounds without a hit are left out; they make up all but 4% or so of the library.
tim23-1 inh = growth inhibitors of tim23-1 mutant yeast | hit rate 1.3% among 330,000 | inhibition, % at 20 µM | S. cerevisiae tim23-1 growth, BacTiter-Glo luminescence, 24 h;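 active means growth inhibition of the mutant yeast at or above 50%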;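 further: temperature-sensitive mutant grown at 25 °C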
NALP1 yeast inh = blocks the NALP1 inflammasome reconstituted in yeast. S. cerevisiae NALP1/ASC/caspase-1 growth, X-gal OD620, 72 h. inhibition, % at 10 µM. hit rate 0.61% among 280,000. AID 2071; in the data active means inhibition mostly above about 24%, no sharp cut-off; inactive means mostly below about 32%
tim10-1 inh = tim10-1 yeast growth inhibition. S. cerevisiae tim10-1 ts strain growth, BacTiter-Glo, 24 h. inhibition, % at 20 µM. hit rate 2.2% among 330,000;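 active means inhibition of at least 40%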;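 further: mutant grown at 25 °C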
TIM10 inh = TIM10 yeast growth inhibition | S. cerevisiae TIM10 strain growth, BacTiter-Glo luminescence, 24 h | inhibition, % at 10 µM | hit rate 1.4% among 330,000 | AID 463195;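 active means inhibition of 40% or more at the single tested concentration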;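 further: wild-type TIM10 isogenic control strain grown at permissive 25 °C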
NALP3 yeast inh = blocks the NALP3 inflammasome reconstituted in yeast; Yeast reconstituted NLRP3/ASC/caspase-1, beta-gal luminescence, 24 h; inhibition, % at 10 µM; hit rate 0.39% among 330,000;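 active means inhibition of 50% or more; inactive means inhibition below 50%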
Each line names hits and unclear results; the compound was inactive in the other large screens.

CC(C)n1cc(CN2CCC(Oc3ccc(C(=O)N4CCCC4)cc3)CC2)cn1	none
Cc1cc(O)c(-c2cc(C(=O)Nc3cccnc3)[nH]n2)cc1C	NALP1 yeast inh 37
N=c1c2c(-c3ccccc3)c(-c3ccccc3)n(Cc3ccccc3)c2ncn1CCCn1ccnc1	NALP1 yeast inh 30
CN(Cc1ccccc1Br)C(=O)CN1C(=O)NC2(CCCCCC2)C1=O	none (no result: NALP1 yeast inh)
O=C(NCCCN1CCOCC1)C(C(=O)c1ccccc1)n1ccccc1=O (centres undefined)	NALP1 yeast inh 40
CCCCN(S(=O)(=O)c1ccccc1)S(=O)(=O)c1ccccc1	none
Cc1nc(CC(=O)N2CCN(c3cccc(C)c3C)CC2)cs1	none
COc1ccc(OC)c(NC(=O)CSc2ccc(-c3ccco3)nn2)c1	none
O=C(CSCc1ccc(F)cc1)NCc1ccc(F)cc1	NALP1 yeast inh 28
CCCCn1c(Nc2ccccc2)nc2ccccc21	none
COc1ccccc1C1CCN(C(=O)c2ccccc2)CC1	none
Cc1nc(SC2CC(=O)N(c3ccccc3)C2=O)nc2c1CCCC2 (centres undefined)	none
Cc1cc(C)cc(Nc2nc3c([nH]2)c(=O)n(C)c(=O)n3C)c1	NALP1 yeast inh 32
COc1ccc(C(=O)N2CCCC(Nc3ccc(F)cc3)C2)c(OC)c1 (centres undefined)	NALP1 yeast inh 30.0
O=C1NCCN1Cc1ccccc1	none
CN1Cc2cccc3c2C(Cc2ccccc2S3)C1 (centres undefined)	none
COc1ccc([N+](=O)[O-])cc1NC(=O)Cc1ccccc1Cl	none
CCCCN(CC)CCNC(=S)Nc1ccc2nc(N3CCN(C)CC3)cc(C)c2c1	none
CC(Oc1ccc(Cl)cc1)C(=O)NNC(=S)NC(=O)c1ccco1 (centres undefined)	none
CCN(CC)C(=O)C1CCN(S(=O)(=O)c2cccc3nonc23)CC1	NALP1 yeast inh 43
Cc1ccc(OCCCCN(C)Cc2ccccc2)c(Br)c1	NALP1 yeast inh 51
CCC(C)[C@H](NC(=O)C1(c2ccccc2)CCN(C(=O)OC(C)(C)C)CC1)C(=O)N[C@@H](C(=O)O)c1ccccc1 (some centres undefined)	none
CCC(=O)N1CCN(c2nc3ccc(Br)cc3s2)CC1	NALP1 yeast inh 30.5
C=CCn1c(SCc2cccc(C#N)c2)nnc1-c1ccccc1O	none
CCN(CC)CC(=O)c1c(N)n(Cc2ccccc2)c(=O)n(C)c1=O	none
CC1=C/C(=N\OS(=O)(=O)c2ccccc2)C(C(C)C)=CC1=O	NALP1 yeast inh 102 (no result: tim23-1 inh, tim10-1 inh, TIM10 inh, NALP3 yeast inh)
COc1cccc(CN(C)C(=O)Cc2ccc(OC)c(S(=O)(=O)N3CCOCC3)c2)c1	none (no result: NALP1 yeast inh)
Cc1ccc(C(=O)N2CC3(C)CN(C(=O)c4ccc(C)cc4)CC(C)(C2)C3=O)cc1	none
COC(=O)c1ccc2nc(NC(=O)C(C)C)sc2c1	none
O=[N+]([O-])c1ccc(Nc2ccccn2)c([N+](=O)[O-])c1	NALP1 yeast inh 26
Cc1ccc(-c2nc(N3CCN(C)CC3)c3ccccc3n2)cc1	none
Cc1ccc(S(=O)(=O)N[C@H](C(=O)OCC(=O)N2N=C(c3ccc(Cl)cc3)CC2c2ccco2)C(C)C)cc1 (some centres undefined)	none (no result: NALP1 yeast inh)
CCN1CCN(c2c(Cl)cccc2NC(=O)c2ccc([N+](=O)[O-])o2)CC1	NALP1 yeast inh 31
CC1CCc2sc(C(=O)N3CCC(C(N)=O)CC3)cc2C1 (centres undefined)	none (no result: NALP1 yeast inh)
Cc1cccc(C(=O)Oc2c(Br)cc(Br)cc2/C=N/NC(=O)c2ccncc2)c1	NALP1 yeast inh 28
Cc1cc(C)c(C)c(S(=O)(=O)N2CCC(C(=O)OCC(=O)NC3CCS(=O)(=O)C3)CC2)c1C (centres undefined)	none (no result: NALP1 yeast inh)
Cc1ccc(C(=O)c2oc3nc(C)cc(C)c3c2N)cc1	none
CCOc1ccccc1NC(=O)c1nnn(CC(=O)Nc2cc(C)cc(C)c2)c1N	none
CCOc1nc(-c2ccccc2O)nc2ccccc12	none
COc1ccc(NCc2ccc([N+](=O)[O-])s2)c(OC)c1	NALP1 yeast inh 52 (no result: tim23-1 inh, tim10-1 inh, TIM10 inh, NALP3 yeast inh)
O=[N+]([O-])c1ccc(OCC(O)CN2CCN(c3ccccc3F)CC2)cc1 (centres undefined)	NALP1 yeast inh 46
COc1ccc(C(=O)NCC(=O)OCC(=O)c2ccc3c(c2)OCCO3)cc1	NALP1 yeast inh 36
Cc1cccc(C)c1NC(=O)CN(C)C(=O)Cn1c(=O)cnc2ccccc21	NALP1 yeast inh 30
N#Cc1ccsc1NC(=O)C1CCCN1S(=O)(=O)c1cccs1 (centres undefined)	none (no result: NALP1 yeast inh)
COc1ccc(CCNCc2ccc(OCc3ccccc3)cc2)cc1	NALP1 yeast inh 45
Cc1ccccc1NC(=S)NCCC(c1ccccc1)c1ccccc1	none
CCOC(=O)c1c(NC(=O)C2C3CCC(O3)C2C(=O)O)sc(C)c1-c1ccc(C)cc1 (centres undefined)	none
CCCOc1ccc(C(=O)C(CN2CCCC2)c2ccccc2)cc1 (centres undefined)	NALP1 yeast inh 60 (no result: tim23-1 inh, tim10-1 inh, TIM10 inh, NALP3 yeast inh)
COc1ccccc1C(=O)CSc1n[nH]c(N)n1	none
CC1(C)CC(=O)c2cn3nc(C(F)(F)F)nc3nc2C1	NALP1 yeast inh 43
CCOc1ccc(/C=C2\C(=O)c3ccccc3OC2c2ccccc2)cc1 (centres undefined)	NALP1 yeast inh 28
NC(=O)c1ccccc1OC1CCC1	none (no result: NALP1 yeast inh)
O=c1oc(-c2ccc([N+](=O)[O-])cc2)nc2ccccc12	none
CCOC(=O)C1CCCN(C(=O)CCn2nnnc2CN2CCOCC2)C1 (centres undefined)	NALP1 yeast inh 35
CCCCOc1ccc(C(=O)NCC(=O)NC2CCCCC2)cc1	none (no result: NALP1 yeast inh)
COC(=S)Nc1cccc(C(F)(F)F)c1	none
COC(C/C=C\[C@H](O)COCc1ccccc1)OC	none (no result: NALP1 yeast inh)
COc1nc(OC)nc(Oc2ccc(Cl)cc2[N+](=O)[O-])n1	none
O=C1/C(=C/c2ccc(F)cc2)CCC1C1CCCC1 (centres undefined)	none
CN(C)C(C)(C)C#CCC(c1ccccc1)c1ccccc1	NALP1 yeast inh 64
O/N=C/c1ccc(-c2ccccc2OC(F)(F)F)o1	NALP1 yeast inh 36
O=C(N[C@@H](Cc1ccccc1)C(=O)NC1CCCCCC1)c1ccco1	NALP1 yeast inh 41
Cc1noc(C)c1COC(=O)[C@@H](NC(=O)c1ccccc1)C(C)C	NALP1 yeast inh 24
COc1cnc(-c2ccccn2)nc1Oc1ccccc1	NALP1 yeast inh 21.3
COc1ccccc1/C=N/NC(=O)c1nnn(-c2nonc2N)c1-c1cccs1	NALP1 yeast inh 37
Cc1cc(N2CCC(C)CC2)nc(NCc2ccccc2)n1	NALP1 yeast inh 69.3
CC(=O)OCC1=C(C(=O)O)N2C(=O)[C@@H](NC(=O)Cc3cccs3)[C@H]2SC1	NALP1 yeast inh 136
C=CCn1c(C(CC)CC)nc2ccccc21	none
CCN(c1ccccc1)S(=O)(=O)c1ccc(Oc2ccc(C(C)=O)cc2OC)nc1	none (no result: NALP1 yeast inh)
Cc1cccc(CN2CCN(CCCc3ccccc3)CC2)c1	NALP1 yeast inh 31
COc1ccc(CCN(C)CCCN2CC(c3ccccc3)CC2=O)cc1OC (centres undefined)	NALP1 yeast inh 22
COc1ccccc1C(=O)NNC(=S)NC(=O)c1cccs1	none
COc1ccc(N2CCC(CNC(=S)Nc3cc(C)cc(C)c3)C2)cc1 (centres undefined)	none (no result: NALP1 yeast inh)
COC(=O)C1=C(C(=O)OC)[C@@H]2N(C)c3ccccc3[C@@]23C[C@@H](C(=O)OC)N(C(=O)c2cccs2)C3=N1	none (no result: NALP1 yeast inh)

Screening results (PubChem)
